According to PubChem BioAssay (NCI):
The panel holds about 79,000 compounds, 15% with a hit somewhere; the sample as a whole holds those more often. A number with no mark means an inactive call. Activity calls are given as the source filed them. Cut-off read from the data, not from the text of the source: active = growth inhibition above about 70%; inactive = the rest.

Key:
[1] = NCI Yeast Anticancer Drug Screen. Data for the rad50 strain (AID 155);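 note: 0% = growth of vehicle-only cultures of the same strain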; settings: S. cerevisiae rad50 strain growth inhibition; at 50.0 µM; stronger effect = higher value
Outline: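 DNA repair mutant yeast, compound exposure, growth read-out; inhibition is taken relative to vehicle.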

[2] = NCI Yeast Anticancer Drug Screen. Data for the mec2-1 strain (AID 157); settings: S. cerevisiae mec2-1 strain, at 50.0 µM, stronger effect = higher value
Outline: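 Vehicle-treated cultures served as reference for growth inhibition of compound-exposed mec2-1 yeast.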

[3] = NCI Yeast Anticancer Drug Screen. Data for the sgs1 mgt1 strain (AID 161);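 note: 0% = growth of cultures given vehicle only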; settings: S. cerevisiae sgs1 mgt1 strain, at 50.0 µM, stronger effect = higher value
Outline: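 Mutant yeast exposed to compound; growth scored against vehicle-only wells.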

[4] = NCI Yeast Anticancer Drug Screen. Data for the cln2 rad14 strain (AID 165);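 note: 0% = growth equal to vehicle treated cultures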; settings: S. cerevisiae cln2 rad14 strain, at 50.0 µM, stronger effect = higher value
Outline: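 Each compound was tested on cln2 rad14 yeast. Inhibition of growth was calculated against vehicle-exposed controls.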

[5] = NCI Yeast Anticancer Drug Screen. Data for the bub3 strain (AID 167); settings: S. cerevisiae bub3 mutant strain, at 50.0 µM, stronger effect = higher value
Outline: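 In this screen, a yeast mutant lacking normal mitotic checkpoint function is challenged with compound. Relative growth versus vehicle gives the inhibition value.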

[6] = NCI Yeast Anticancer Drug Screen. Data for the mlh1 rad18 strain (AID 175); settings: S. cerevisiae mlh1 rad18 strain growth inhibition; at 50.0 µM; stronger effect = higher value
Outline: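 Vehicle-treated cultures served as the reference for growth inhibition in a yeast strain carrying DNA damage repair alterations exposed to each compound.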

Compound	growth inhibition [1]	growth inhibition [2]	growth inhibition [3]	growth inhibition [4]	growth inhibition [5]	growth inhibition [6]
CCCC(CCC)=C1C(=O)N=C(N)NC1=O	-6.45%	4.9%	-2.7%	-9.05%	-7.35%	-16%
O=C(NCCCOc1ccc(Cl)c(Cl)c1)NCCc1ccc(Cl)c(Cl)c1	6.65%	4.7%	-3.95%	-8.9%	0.95%	15.4%
C=CCNC(=O)N(CCCCC(NC(C)=O)C(=O)NCc1ccccc1)Cc1ccccc1 (stereo unspecified)	11.7%	6.55%	-12.7%	11.5%	16.4%	11.9%
CC1=C(O)c2cc3c(cc2C(=O)C1=O)OCO3	-21.5%	-0.95%	-15%	-15.6%	-18.4%	26.9%
CCN(CC)Cc1cc(C)c(O)c(N=Nc2ccc(-c3ccc(N)c(OC)c3)cc2OC)c1C	-21.4%	12.7%	-8.05%	-2.05%	-6.1%	-21.4%
COc1c(C(=O)/C(=N/Nc2cccc(Cl)c2)C(C)=O)c(O)c(OC)c2occc12	-5.15%	-8%	-6.6%	-8.5%	8.2%	7.65%
CCCCNC(=O)c1ccc(C(C)C)cc1	9.2%	-0.95%	0.4%	-4.15%	-0.9%	-5.05%
CCCCC(CC)COC(=O)CCl (stereo unspecified)	21.1%	10.7%	8.3%	-14.8%	-1.6%	21.8%
N#CCC(CC#N)C(c1cccc2ccccc12)c1cccc2ccccc12	9.85%	-2.45%	-3.85%	3.25%	18.7%	-1.7%
COc1ccc(C(C#N)C(=O)C(=O)Nc2ccc(C)cc2C)cc1OC (stereo unspecified)	-30.6%	19.6%	42%	-22.9%	48.2%	28.8%
CCc1c([N+](=O)[O-])c2cc([N+](=O)[O-])ccc2n1C	3.35%	8.85%	-7.65%	-1.65%	2.8%	8.75%
O=C1OC(c2cccc(Cl)c2)=N/C1=C\c1cccc([N+](=O)[O-])c1	15.5%	12.3%	24.6%	18.9%	17.6%	2%
O=c1cc(CO)oc2c3c(cc(O)c12)OCC(COC1OC(CO)C(O)C(O)C1O)=CC3 (stereo unspecified)	-1.25%	-8.75%	-1.75%	-13.9%	-0.55%	-0.9%
O=C(OC1CCc2ccccc2C1)c1ccc(N=Nc2ccccc2)cc1 (stereo unspecified)	24.5%	5.55%	20.7%	-39.8%	5.95%	18.9%
Cc1cc(S(=O)(=O)Nc2n[nH]c(Nc3ccc4ccccc4c3)n2)c(S)cc1Cl	34.2%	5.85%	29.2%	36.5%	35.9%	39.9%
CCOC(=O)c1ccc(OC)c2[nH]c3c(c(=O)c12)C(=O)c1[nH]c2c(OC)ccc(C(=O)OCC)c2c(=O)c1C3=O	-25.4%	15.6%	-23.2%	-17.9%	-0.25%	-25.2%
COc1ccc2nc(Cl)sc2c1	32.4%	-17.6%	41.4%	21.4%	42.1%	13.6%
CCOC(=O)C1=C(NC(C)(C)C)OCC1=O	-10.7%	-17.9%	-2.2%	3.1%	-16.6%	16.1%
CCN(c1ccccc1)c1ncnc2nc[nH]c12	6.75%	0.75%	-1.75%	-28.9%	19.9%	-5.5%
Cc1nc(N)[nH]c(=O)c1CCCNc1ccc(CCCCCCC2(CCl)OCCO2)cc1	12.4%	-0.15%	1.45%	2.9%	17.4%	-9.4%
COC1OC(CBr)C(OC(=O)c2ccccc2)C(OC(C)=O)C1OC(C)=O (stereo unspecified)	-23.9%	-4.6%	-12.2%	11%	-1.5%	-22.8%

Compound	growth inhibition [1]	growth inhibition [2]	growth inhibition [3]	growth inhibition [4]	growth inhibition [5]	growth inhibition [6]
CCOc1ccc2ccccc2c1	-28.2%	0.7%	1.25%	-49.5%	-3.15%	-19.7%
COc1ccc(C2CC(c3ccccc3)=NN2c2ccccc2)cc1 (stereo unspecified)	0.75%	-14.4%	5.85%	-7.55%	4.85%	7.95%
CN=C(N)NC	-0.1%	2.45%	15.1%	24.1%	8.55%	20.1%
CCOC(=O)/C(=N/O)c1ccccn1	0.4%	-8.65%	-4.35%	16.2%	-5.35%	-3.8%
O=C(Nc1cccc(Cl)c1)C(Br)C(Br)c1ccccc1 (stereo unspecified)	97.8% (active)	99.2% (active)	99.3% (active)	99.2% (active)	98.5% (active)	98.7% (active)
CC12CCC(/C(=C/N3CCCCC3)C1=O)C2(C)C (stereo unspecified)	12.8%	10.2%	1.75%	-17.8%	22.4%	5.05%
CC(C)(C)c1ccc(C(=O)O)c(O)c1.CC(C)(C)c1ccc(C(=O)O)c(O)c1.[Cu]	24.6%	15.1%	43.4%	47.6%	2.75%	37.1%
O=C1C=CC(=NN=c2c3ccccc3oc3ccccc23)C=C1	-11.3%	-3.35%	4%	-20.9%	12.7%	0.1%
CC(=O)OCC1OC(N2C(c3ccccc3)=CC(c3cccs3)C(C#N)=C2S)C(OC(C)=O)C(OC(C)=O)C1OC(C)=O (stereo unspecified)	27.4%	28.9%	40.6%	18%	46.2%	23.3%
CC12CC(=O)C3C(CCC4=CC(=O)CCC43C)C1CC=C2CC(=O)O (stereo unspecified)	-4.8%	1.15%	-23.4%	-3.85%	-5.15%	-11.2%
C(=N[C@H]1CCCC[C@H]1N=Cc1ccc[nH]1)c1ccc[nH]1	14.8%	-3.6%	8.75%	3.45%	13.9%	20.7%
COc1ccc(-c2cc(N)c3c(c2O)C(=O)c2c(N)ccc(O)c2C3=O)cc1	13.3%	4.75%	4.75%	-23.6%	-4.65%	9.25%
C/C=C/C=C1/OC(C)=C(C(=O)OCC)C1=O	7.95%	-15.6%	6.55%	11.4%	-8.95%	-1.9%
CC(=O)Nc1c(C(N)=O)cnn1-c1ccccc1	17.9%	26.6%	17.7%	-0.2%	24.5%	36.9%
Cc1ccc(C(=Nc2ccccc2)N=S(c2ccccc2)c2ccccc2)cc1	-2.2%	5.6%	-19%	-16.1%	2.55%	-30.6%
CCNC(=O)CCC(NS(=O)(=O)c1ccc(NC(=O)c2ccc(Cl)cc2)cc1)C(=O)O (stereo unspecified)	0.8%	-4.95%	-26%	-4.6%	0.1%	-1.9%
CCOC(=O)c1c(C(=O)Nc2ccccc2)c(-c2ccccc2)n(NC(N)=O)c1C	5.25%	5.95%	0.5%	-2.4%	0.85%	2.95%
Oc1ccc(Cl)cc1N1CCOCC1	9.55%	24.1%	13.4%	-15.2%	-19.6%	-15%
CCOC(=O)C(CC[C@@H]1N[C@H](C(N)=O)Cc2c1[nH]c1ccccc21)C(=O)OCC	8.5%	-9.85%	5.3%	7.55%	7.9%	-13.7%
CCN(CC)CCC(=O)c1ccc(C)cc1	-37.4%	-46.8%	-26.1%	11.2%	0.5%	-23.1%
